# Test results reported in PubChem BioAssay (Tox21).
# Inconclusive results are not listed. A number with no mark means an inactive call. Active and inactive are the calls of the source. Calls follow the shape of the full dose curve.
# Molecular target: Muscarinic acetylcholine receptor M1 (Homo sapiens) (UniProt P11229)
# Assay: Cholinergic receptor muscarinic 1 (CHRM1) small molecule antagonists, cell-based qHTS assay (AID 1963588); also: nearly all actives have a fitted effect of over 40% in size
# Conditions: CHRM1-CHO antagonist mode, calcium flux fluorescence; series mostly up to 61.5 µM; activity, negative = inhibition: at the top concentration
# Excerpt: National Center for Advancing Translational Sciences [NCATS]
# Division of Preclinical Innovation [DPI]
# U.S. Environmental Protection Agency [EPA]
# National Institutes of Environmental Health Sciences [NIEHS]
# National Toxicology Program [NTP]
# U.S. Food and Drug Administration [FDA]
# The CHRM1 is a muscarinic receptor. This receptor plays a crucial role in learning and memory processes and has long been identified as a promising therapeutic target for the improvement of cognitive decline in Alzheimer's disease (AD). The CHRM1-CHO cell line stably expressing human muscarinic acetylcholine receptor M1 (CHRM1) can be used for screening agonists and antagonists of interactions between CHRM1 and its ligands. The CHRM1-CHO Calcium Flux Assay is a homogeneous fluorescence-based assay for detecting the intracellular calcium level using FDSS kinetic plate reader system.
# Tox21 Assay Protocol Summary:
# CHRM1-CHO cells were dispensed at 1000 cells/3uL/well in 1536-well black-clear bottom plates using a Multidrop Dispenser. After the assay plates were incubated at a 37 C/5% CO2 incubator for 18 h, 3 uL of Dye Loading Buffer was transferred to the assay plate by a Flying Reagent Dispenser. The assay plates were incubated at 37 C for 1h. For antagonist mode, 23 nL of compounds dissolved in DMSO, positive controls or DMSO only was transferred to the assay plate by a pin tool. After 5 min incubation at room temperature, 1.5 uL of acetylcholine at 50nM was added to each well. The fluorescence intensity in the plates was measured using FDSS 7000EX kinetic plate reader for 3 min at 1 sec intervals. Each test compound was measured at 15 concentrations in three independent runs.
# % is scaled to controls: 0 for no effect and ±100 for the full control effect; potency is read from the fitted curve at half-maximal effect.
# Muscarinic acetylcholine receptor M1 (Homo sapiens), sequence (P11229 whole entry, looked up): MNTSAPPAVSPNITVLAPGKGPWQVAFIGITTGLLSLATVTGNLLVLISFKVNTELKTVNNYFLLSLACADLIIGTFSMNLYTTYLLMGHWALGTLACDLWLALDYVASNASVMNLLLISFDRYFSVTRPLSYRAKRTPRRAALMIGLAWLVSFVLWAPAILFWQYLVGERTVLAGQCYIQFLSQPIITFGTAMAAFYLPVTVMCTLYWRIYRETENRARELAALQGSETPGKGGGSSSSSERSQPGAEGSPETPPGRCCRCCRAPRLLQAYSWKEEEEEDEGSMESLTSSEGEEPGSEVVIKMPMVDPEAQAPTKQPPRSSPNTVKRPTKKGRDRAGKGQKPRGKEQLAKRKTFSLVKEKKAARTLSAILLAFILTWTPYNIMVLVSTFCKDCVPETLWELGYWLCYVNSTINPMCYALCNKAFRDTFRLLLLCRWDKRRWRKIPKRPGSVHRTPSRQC
SMILES,"activity, negative = inhibition",Potency
Brc1c2ccccc2c(Br)c2ccccc12,-2.59% [at 5.58 µM],–
CN(C)CCN(C)CCO,-6.87%,–
O=C1CCCCCO1,7.25%,–
O=C(CCCCCCC(=O)Nc1ccccc1)NO,8.52% [at 28.3 µM],–
C=CCOc1ccccc1OCC(O)CNC(C)C (stereo not given),6.69% [at 28.3 µM],–
O=C1NC(=O)C2CC=CCC12 (stereo not given),12.9%,–
CCCOc1ccc2nc(NC(=O)OC)[nH]c2c1,4.26% [at 28.3 µM],–
C=CC(=O)OCCC#N,-2.69%,–
CCCCCCCCCCC1CO1 (stereo not given),3.63%,–
COC(=O)Nc1nc2ccc(C(=O)C3CC3)cc2[nH]1,17.6% [at 28.3 µM],–
COCCOC[C@H](CC1(C(=O)NC2CCC(C(=O)O)CC2)CCCC1)C(=O)Oc1ccc2c(c1)CCC2 (stereo not given in full),24.4%,–
O=C1C=CC(=O)N1c1cccc(N2C(=O)C=CC2=O)c1,13.2%,–
CCc1c(C)[nH]c2c1C(=O)C(CN1CCOCC1)CC2 (stereo not given),2.64% [at 28.3 µM],–
O=C1NCC2(CCN(CCc3ccccc3)CC2)O1,-22.7% [at 28.3 µM],–
CC(C)(Cc1c[nH]c2ccccc12)NCC(O)COc1ccccc1C#N (stereo not given),-29.9% [at 28.3 µM],–
CCCCC(CC)CNC(=O)CC(C)OC(=O)CCC(=O)O (stereo not given),11% [at 28.3 µM],–
Oc1c(Cl)cc(Cl)c2cccnc12,4.18% [at 28.3 µM],–
CCCCNc1ccc(C(=O)OCCOCCOCCOCCOCCOCCOCCOCCOCCOC)cc1,-18.4% [at 28.3 µM],–
O=C(Cl)c1cc(C(=O)Cl)cc(C(=O)Cl)c1,3.88%,–
CCCC1CCOC(C)S1 (stereo not given),-2.35%,–

SMILES,"activity, negative = inhibition",Potency
CCCCCCCCC(CCCCCC)C(=O)O (stereo not given),0.524%,–
CC(=O)c1ccc(C)cc1,10%,–
COc1cccc2c1C(=O)c1c(O)c3c(c(O)c1C2=O)C[C@@](O)(C(=O)CO)C[C@@H]3O[C@H]1C[C@H](N)[C@H](O[C@@H]2CCCCO2)[C@H](C)O1,-5.08% [at 28.3 µM],–
CCCC(CC)CCCCCCCN (stereo not given),–,4.84 µM (active)
Cc1nc(N)nc(N)c1-c1ccc(Cl)c(Cl)c1,–,7.29 µM (active)
COc1ccc(/C=N/NC(=O)c2ccncc2)cc1OC,1.33% [at 28.3 µM],–
CCCCCCOc1ccccc1C(N)=O,1.36% [at 28.3 µM],–
O=C(O)C1(C(=O)Nc2ccc(Cl)cc2Cl)CC1,1.4%,–
CCCCCCCCCCC=O,-11.4%,–
CN(C)[C@@H]1C(=O)C(C(N)=O)=C(O)[C@@]2(O)C(=O)C3=C(O)c4c(O)cccc4C[C@H]3C[C@@H]12,17.2% [at 28.3 µM],–
CCCCCCCC/C=C\CCCCCCCC(=O)OCCOC(=O)CCCCCCC/C=C\CCCCCCCC,-8.06%,–
N=C(N)N1CCc2ccccc2C1,-1.92% [at 5.58 µM],–
CCOc1ccc2nc(N)sc2c1,11%,–
Cc1ccccc1OCC(=O)O,3.63%,–
O=[N+]([O-])c1ccc(Cl)cc1Cl,7.19%,–
CC(C)(CO)[N+](=O)[O-],-3.02%,–
COc1cc(Cc2cnc(N)nc2N)cc(OC)c1OC,–,inactive
CC1(C)C(=O)N(Cl)C(=O)N1Br,0.0575%,–
CCCc1ccccc1O,13.3%,–
Cc1onc(-c2c(Cl)cccc2Cl)c1C(=O)N[C@@H]1C(=O)N2[C@@H]1SC(C)(C)[C@@H]2C(=O)O,64.2% [at 28.3 µM],–
